Bioassay records: PubChem BioAssay, Fisher Drug Discovery Resource Center
mcGAS MS inh: mouse cGAS inhibition by mass spec | actives 0.18% (n = 130,000) | recombinant mouse cGAS, cGAMP by RapidFire MS | inhibition, % at 12.5 µM;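 active = inhibition of cGAS enzyme activity at or above 60%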;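 note: enzyme stimulated by 45 bp dsDNA with ATP and GTP substrates; cGAMP share of summed cGAMP plus half ATP and half GTP signals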
Target sequence (Q8C6L5 whole entry, looked up): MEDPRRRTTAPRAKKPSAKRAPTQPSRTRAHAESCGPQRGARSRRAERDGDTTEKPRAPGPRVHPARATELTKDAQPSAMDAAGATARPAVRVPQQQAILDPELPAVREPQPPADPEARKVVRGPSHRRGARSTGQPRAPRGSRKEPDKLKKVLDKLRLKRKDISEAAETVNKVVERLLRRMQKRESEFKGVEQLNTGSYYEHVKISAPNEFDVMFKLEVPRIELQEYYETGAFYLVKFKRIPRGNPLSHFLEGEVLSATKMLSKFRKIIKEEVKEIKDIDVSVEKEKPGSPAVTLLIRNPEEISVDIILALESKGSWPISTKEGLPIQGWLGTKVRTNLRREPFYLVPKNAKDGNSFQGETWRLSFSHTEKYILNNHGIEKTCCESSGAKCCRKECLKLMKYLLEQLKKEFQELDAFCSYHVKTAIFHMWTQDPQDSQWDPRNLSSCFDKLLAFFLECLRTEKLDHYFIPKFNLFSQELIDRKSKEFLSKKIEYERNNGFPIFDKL
Of the large screens only hits and unclear results are named; the others gave an inactive call; ! = not confirmed by another sample. Only a selection was taken, and hits are over-represented in it overall.

COc1ccc(OC)c(CNCc2c(C)nc3ccccn23)c1	none
O=C1NC2(CCOc3ccccc32)C(=O)N1Cc1coc(-c2cccs2)n1 (configuration not stated)	mcGAS MS inh 95
CC(C)C(NS(=O)(=O)c1ccccc1)C(=O)N1CCN(c2cccc(Cl)c2)CC1 (configuration not stated)	mcGAS MS inh 60.2
O=S(=O)(N=Cc1c(O)ccc2ccccc12)c1ccccc1	none
CCCn1nnnc1CNc1ccc(-n2cncn2)c(Cl)c1	none
O=C(c1ccc(N2CCCS2(=O)=O)cc1)N1CCN(S(=O)(=O)c2cccc(F)c2)CC1	none
O=C(C1CC1c1ccc(Cl)c(Cl)c1)N1CCCn2ncnc21 (configuration not stated)	mcGAS MS inh 96.2
O=C(NN=Cc1cccc([N+](=O)[O-])c1)c1cc(-c2ccc3c4c(cccc24)CC3)n[nH]1	none
CCN(CC)CCNC(=O)c1cnc(C(C)(C)C)s1	none
Cc1cc(-c2ccc(NN=C3C=Cc4c(S(=O)(=O)O)cc(S(=O)(=O)O)c(N)c4C3=O)c(C)c2)ccc1NN=C1C=Cc2c(S(=O)(=O)O)cc(S(=O)(=O)O)c(N)c2C1=O	mcGAS MS inh 95
O=C(Nc1ccc(Cl)c(Cl)c1)Nc1ccc(I)cc1F	none
CCCNC(=O)CN1CCN(C(=O)NCC2CC2)CC1	none
O=C(NCc1ccccn1)C1CCN(C2CCN(C(=O)Cc3cccnc3)CC2)CC1	none
CCOC(=O)C1(CCOc2ccccc2)CCN(Cc2cccc3nccnc23)CC1	none
N#CC1(C#N)OC(C#N)(C#N)C2c3ccccc3OC21 (configuration not stated)	none
Cn1cccc1/C=N\NC(=O)CSc1nnc(-c2ccccc2)n1-c1ccccc1	none
CCCCCC(C)n1[nH]c(=O)c2c(C)cc(C)nc21 (configuration not stated)	none
CC(C)NC(=O)[C@@H]1C[C@@H](N)CN1C(=O)c1ccccc1-c1ccccc1F	none
CCOc1ccc(C(=O)N2CCN(c3ncccn3)CC2)cc1	none
CC(C)(O)C#Cc1cccc(C(=O)NCc2noc(-c3ccccc3)n2)c1	none
N#Cc1ccccc1NC(=O)C1=COCCO1	none
C#CCn1c(O)c(N=NC(=O)CNC(=O)c2ccccc2O)c2ccccc21	none
CCN(CC)C(=S)SC(C)C(=O)NC1CC1 (configuration not stated)	none
Cc1cc2nc(-c3ccccc3)c(=O)n(C)c2cc1C	none
CC(CC#N)Sc1ccccc1NC(=O)C1CC(=O)N(CC2CC2)C1 (configuration not stated)	mcGAS MS inh 66
CCC(Cn1cnc(-c2ccccc2)c1-c1ccncc1)N1CCOCC1 (configuration not stated)	none
O=C1C2Sc3[nH]c(=O)sc3C(c3ccc(O)cc3)C2C(=O)N1c1ccc(Cl)cc1 (configuration not stated)	none
COc1cccc(N2CC(CNC(C)=O)OC2=O)c1 (configuration not stated)	none
Cc1nc2cc(OCc3nc(C(=O)N4CCSCC4)co3)ccc2s1	none
O=C1CC(C(F)(F)F)N(C(=O)COC(=O)c2cccc(OCC3CCCO3)c2)c2ccccc2N1 (configuration not stated)	mcGAS MS inh 94
Cc1ccc2c(N)cccc2n1	none
O=C(c1cn(Cc2ccc(F)cc2)nn1)N1[C@@H]2CC[C@H]1CC(O)C2 (some centres not stated)	none
CCN(CC)CCCC(C)NCc1ccccc1OC (configuration not stated)	none
COc1cccc2c1C(=O)c1c(O)c3c(c(O)c1C2=O)C[C@@](O)(C(=O)CO)C[C@@H]3O[C@H]1C[C@H](N)[C@@H](O)[C@H](C)O1	mcGAS MS inh 98!
CC(C(=O)NCc1ccc(CN2CCOCC2)cc1)N1CCCC1c1ccsc1 (configuration not stated)	none
COc1cccc(-c2ccc3c(c2)N(Cc2ccc4c(c2)OCO4)C(=O)C(C)S3)c1 (configuration not stated)	none
CCC(C)N1CN2C(=O)NC3C2N(C1)C(=O)N3C(C)(C)C (configuration not stated)	none
COc1ccc(S(=O)(=O)N2CCC(NC(=O)COc3cc(C)cc(C)c3)CC2)cc1	none
COc1ccc(C2c3sc(=O)[nH]c3SC3C(=O)NC(=O)C32)cc1 (configuration not stated)	none
Cn1cc(C(O)CNC(=O)Cc2ccc(-c3ccccc3)cc2)cn1 (configuration not stated)	none
CC(=O)Nc1ccc(NC(=O)[C@@H](C)N2Cc3ccc(NCC(C)C)nc3C2=O)cc1	none
Nc1c2ccccc2nc2ccccc12 (tested in a mixture with another compound)	none
CC(=O)Oc1ccccc1CN1C(=O)C(C)(C)ON=C1c1ccc(C(F)(F)F)cc1	none
NS(=O)(=O)c1cc2c(cc1Cl)NCNS2(=O)=O	none
Cc1nc2c(cc(OS(=O)(=O)c3cccs3)c3ccsc32)s1	mcGAS MS inh 62.0
CCCc1nnc2sc(-c3cc(C(C)C)[nH]n3)nn12	none
CC1CCCCC1NC(=O)COc1cccc(-c2nnco2)c1 (configuration not stated)	none
Cc1cccnc1NC(=O)NC1(c2ccc(F)cc2)CCC1	mcGAS MS inh 78
C/C(=N/OC(=O)c1ccccc1C)c1ccc(Cl)cc1Cl	none
CNC(=O)c1ccc(Oc2nccc(C(F)(F)F)n2)cc1	none
O=c1c(N=Nc2cccc([N+](=O)[O-])c2)c(-c2ccccc2)[nH]n1-c1ccccc1	none
COc1cccc2cc(CNC(C)c3ccc(F)c(F)c3)oc12 (configuration not stated)	mcGAS MS inh 67
CCN1CC(C(=O)Nc2ccccc2C(C)C)CC1=O (configuration not stated)	none
COc1ccc(CNc2c[nH]c(=O)cc2C)cc1OCCCC#N	mcGAS MS inh 83
COc1cc(C=NNc2nc(C)cc(=O)[nH]2)cc(OC)c1O	none
Cc1cc(C)cc(-n2nnnc2SC(C)C(=O)N2CC(C)CC(C)C2)c1 (configuration not stated)	none
C=C(C)Cn1c(N/N=C\c2ccc(O)cc2O)nc2c1c(=O)n(C)c(=O)n2C	none
COc1ccc(CNc2ccccc2-n2cccn2)cc1C	none
Cc1ccc(C(=O)OCC(=O)N(C)Cc2cc(C#N)ccc2F)c(O)c1C	none
